Test results as given in PubChem BioAssay (NCATS).
Records with an inconclusive call do not appear. Where a call stands in place of a potency, no number is given. The source made the active and inactive calls. Unless noted, the call rests on the fitted dose curve; in most records, active means well fitted curve in the direction sought with a large enough effect; inconclusive means small, poorly fitted or top-dose-only effect, or another doubt; inactive means no such curve, though single readings can be large; an effect the other way counts as inactive or inconclusive.

How the values were obtained:
[1] = MultiTox-Fluor Cytotoxicity Assay - LYMP1-001 - Dead Cells (AID 946)
In short: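 AC50 from Hill fit of concentration-response; data normalized to DMSO (basal) and 15 uM tetraoctylammonium bromide (100%). LYMP1-001 lymphoblastoid cells, 2500/well, 16 hr compound at 37 C; dead-cell protease fluorescence, Ex/Em 485/520.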

[2] = MultiTox-Fluor Cytotoxicity Assay - LYMP1-001 - Live Cells (AID 947)
[3] = Cell Viability - LYMP1-002 - Assay at 16 hr (AID 948)
In short: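 LYMP1-002 human lymphoblastoid cells, 2500/well; 5 hr 37 C; cpd 16 hr 37 C; CellTiter-Glo 30 min RT; luminescence (ATP). Concentration-response, Hill-fit AC50. Pos ctrl tetraoctylammonium bromide.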

[4] = target: Pyruvate kinase PKM (Homo sapiens) (UniProt P14618); assay: qHTS Assay for Activators of Human Muscle Pyruvate Kinase (AID 954; active means well fitted curve in the direction sought with a large enough effect, not every such curve was filed as active)
Pyruvate kinase PKM (Homo sapiens), sequence (P14618 whole entry, looked up): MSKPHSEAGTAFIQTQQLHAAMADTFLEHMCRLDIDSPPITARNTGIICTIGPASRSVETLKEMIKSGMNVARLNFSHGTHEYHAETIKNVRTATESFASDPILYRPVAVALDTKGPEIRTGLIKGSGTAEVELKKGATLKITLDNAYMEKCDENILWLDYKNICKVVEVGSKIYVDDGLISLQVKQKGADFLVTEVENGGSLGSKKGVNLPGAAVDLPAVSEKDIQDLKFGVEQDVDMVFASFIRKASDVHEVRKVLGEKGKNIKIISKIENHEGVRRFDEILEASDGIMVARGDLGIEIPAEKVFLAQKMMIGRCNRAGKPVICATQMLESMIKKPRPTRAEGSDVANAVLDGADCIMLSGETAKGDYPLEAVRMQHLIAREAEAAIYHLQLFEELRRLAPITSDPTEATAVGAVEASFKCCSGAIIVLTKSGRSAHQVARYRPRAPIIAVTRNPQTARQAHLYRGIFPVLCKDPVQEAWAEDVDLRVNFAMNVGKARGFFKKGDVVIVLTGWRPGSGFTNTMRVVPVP
In short: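 A coupled luminescent readout tracked ATP made from ADP by purified PKM2. Final conditions included 0.1 nM enzyme, PEP and ADP at 0.5 and 0.1 mM, pH 7.2 imidazole buffer with BSA, and a one-hour room-temperature reaction.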

[5] = MultiTox-Fluor Cytotoxicity Assay - LYMP1-002 - Live Cells (AID 955);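 further: cells exposed to compound for 16 hours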
In short: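 After 16 h compound exposure at 37 C, live LYMP1-002 lymphoblastoid cells (2500/well) were quantified by cleavage of cell-permeant GF-AFC substrate, read at 405/510 nm after 60 min. Concentration-response fitted with Hill equation for AC50.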

[6] = MultiTox-Fluor Cytotoxicity Assay - LYMP1-002 - Dead Cells (AID 960); further: nearly all actives have a fitted effect of over 60% in size
In short: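 Dead-cell fluorescence (Ex/Em 485/520) after 16 h compound exposure at 37 C of LYMP1-002 lymphoblastoid cells in complete medium; AC50 by Hill equation, with data scaled between DMSO and 15 uM tetraoctylammonium bromide.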

[7] = MultiTox-Fluor Cytotoxicity Assay - LYMP1-003 - Dead Cells (AID 961); further: nearly all actives have a fitted effect of over 70% in size
In short: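 Human lymphoblastoid LYMP1-003 cells (2500/well) were treated with compounds for 16 hr at 37 C in complete medium. Dead-cell protease release was read by bis-AAF-R110 fluorescence (Ex/Em 485/520). AC50 came from Hill fits, normalized to DMSO and 15 uM tetraoctylammonium bromide.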

[8] = MultiTox-Fluor Cytotoxicity Assay - LYMP1-003 - Live Cells (AID 962);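 further: cells exposed to compound for 16 hours at 37 °C; cytotoxic hits lower the live-cell protease signal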
In short: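 Live-cell protease activity (GF-AFC substrate, 405/510 nm, 60 min at room temperature) after 16 h, 37 C compound exposure of human lymphoblastoid LYMP1-003 cells; concentration-response fitted to the Hill equation for AC50.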

[9] = Cell Viability - LYMP1-003 - Assay at 24 hr (AID 963)
In short: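 Concentration-response qHTS: ATP loss measured by CellTiter-Glo luminescence after 24 h compound exposure at 37 C. Cells were LYMP1-003 human lymphoblastoid, 2500 per well. AC50 derived via standard Hill equation modeling.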

[10] = Cell Viability - LYMP1-003 - Assay at 40 hr (AID 964); further: series mostly up to about 92 µM; nearly all actives have a fitted effect of over 60% in size
In short: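 Viability is taken as cellular ATP, read by CellTiter-Glo luminescence after 40 h of compound exposure at 37 C. Cells: human lymphoblastoid line LYMP1-003 at 2500/well; AC50 values derived by Hill-equation fitting of concentration-response data.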

[11] = Cell Viability - LYMP2-003 (AID 965);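 further: cells exposed to compounds for 24 h before reading; nearly all actives have a fitted effect of over 50% in size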
In short: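 CellTiter-Glo luminescence (cellular ATP) after 24 h compound exposure at 37 C in complete medium; 2500 cells/well, 5 h settling beforehand. Concentration-response fitted to standard Hill equation for AC50. Tetraoctylammonium bromide served as positive control.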

[12] = Cell Viability - LYMP2-004 (AID 966); further: nearly all actives have a fitted effect of over 65% in size
In short: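 AC50 values come from Hill modelling of concentration-dependent loss of intracellular ATP, measured by CellTiter-Glo luminescence. Human LYMP2-004 lymphoblastoid cells (2500/well) were exposed to compound for 24 h at 37 C.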

[13] = Cell Viability - LYMP2-005 (AID 967); further: series mostly up to about 92 µM
In short: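 Steps: seed 2500 LYMP2-005 cells/well, incubate 5 h at 37 C, add compound, incubate 24 h at 37 C, add CellTiter-Glo, wait 30 min at RT, read luminescence. Concentration-response data fitted to Hill equation for AC50.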

[14] = Cell Viability - LYMP2-009 (AID 968); further: series mostly up to about 92 µM; nearly all actives have a fitted effect of over 55% in size
[15] = Cell Viability - LYMP2-011 (AID 969); further: nearly all actives have a fitted effect of over 60% in size
In short: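 Cytotoxicity qHTS with ATP content as read-out: lymphoblastoid cells (2500/well) exposed to compound for 24 h at 37 C, then luciferase luminescence measured. Concentration-response data fitted with the standard Hill equation to give AC50.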

[16] = Cell Viability - LYMP2-013 (AID 970); further: series mostly up to about 92 µM; nearly all actives have a fitted effect of over 55% in size
In short: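 qHTS cytotoxicity: ATP-dependent luminescence (CellTiter-Glo, 30 min room temperature) read after 24 h compound exposure at 37 C of 2500 LYMP2-013 lymphoblastoid cells per well. Concentration-response fitted with Hill equation to give AC50.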

[17] = Cell Viability - LYMP2-015 (AID 971); further: nearly all actives have a fitted effect of over 55% in size
In short: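 Cytotoxicity readout: decrease in intracellular ATP (CellTiter-Glo luminescence) in 2500 LYMP2-015 lymphoblastoid cells/well after 24 h compound exposure at 37 C. Concentration-response data fitted with the standard Hill equation to give AC50.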

[18] = Cell Viability - LYMP2-017 (AID 972); further: series mostly up to about 92 µM; nearly all actives have a fitted effect of over 55% in size
In short: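 CellTiter-Glo luminescence (cellular ATP, 30 min RT) measured cytotoxicity after 24 hr compound treatment at 37 C. Cells were a human lymphoblastoid line, LYMP2-017, plated at 2500/well and incubated 5 hr first; concentration-response fitted with Hill equation for AC50.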

[19] = target: Pyruvate kinase (Leishmania mexicana) (UniProt Q27686); assay: qHTS Validation Assay for Activators of Leishmania Mexicana Pyruvate Kinase (AID 959)
Pyruvate kinase (Leishmania mexicana), sequence (Q27686 2-499 E452W): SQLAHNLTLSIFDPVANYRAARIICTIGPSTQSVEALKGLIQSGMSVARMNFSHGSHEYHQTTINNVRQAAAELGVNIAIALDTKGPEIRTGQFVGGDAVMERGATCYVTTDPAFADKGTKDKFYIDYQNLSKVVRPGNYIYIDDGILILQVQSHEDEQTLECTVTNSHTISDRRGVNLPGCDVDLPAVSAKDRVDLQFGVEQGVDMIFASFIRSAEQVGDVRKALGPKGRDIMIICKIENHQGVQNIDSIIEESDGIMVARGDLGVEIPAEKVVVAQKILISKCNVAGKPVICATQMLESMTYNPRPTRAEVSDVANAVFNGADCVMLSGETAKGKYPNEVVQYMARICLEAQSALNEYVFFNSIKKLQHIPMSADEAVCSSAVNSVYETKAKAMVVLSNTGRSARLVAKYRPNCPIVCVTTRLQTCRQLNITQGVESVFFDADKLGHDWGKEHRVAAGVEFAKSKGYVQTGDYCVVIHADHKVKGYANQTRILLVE
In short: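 The enzyme is a highly purified E451W mutant of LmPYK used at 0.2 nM. It converts 0.5 mM PEP and 0.1 mM ADP over 1 h at room temperature; product ATP is quantified by luciferase luminescence relative to DMSO controls.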

[20] = target: Pyruvate kinase PKM (Homo sapiens) (UniProt P14618); assay: qHTS Assay for Inhibitors of Human Muscle Pyruvate Kinase (AID 958); conditions: purified human PKM enzyme activity
In short: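 Compound pinned into substrate mix (0.5 mM PEP, 0.1 mM ADP), then 0.1 nM PKM2 added; 1 h, RT. Stop/detection luciferase reagent added, luminescence read. Normalized to no-inhibition and no-enzyme or reference-inhibitor controls.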

With `Clc1ccc(C(c2ccccc2Cl)C(Cl)Cl)cc1` (stereo unspecified) the Potency [1] was “inactive”, the outcome [2] was “inactive” and the outcome [3] was “inactive”. For the same compound, the outcome [4] was “inactive”, the outcome [5] was “inactive” and the Potency [6] was “inactive”. The outcome [7] was “inactive”, the outcome [8] was “inactive” and the outcome [9] was “inactive”. The Potency [10] was “inactive”, the outcome [11] was “inactive” and the outcome [12] was “inactive”. For the same compound, the outcome [13] was “inactive”, the outcome [14] was “inactive” and the outcome [15] was “inactive”. The outcome [16] was “inactive”, the outcome [17] was “inactive” and the outcome [18] was “inactive”.
With `COc1ccc(CCN(C)CCCC(C#N)(c2ccc(OC)c(OC)c2)C(C)C)cc1OC` (stereo unspecified) the Potency [1] was “inactive”, the outcome [2] was “inactive” and the outcome [3] was “inactive”. The outcome [5] was “inactive”, the Potency [6] was “inactive” and the outcome [7] was “inactive”. For the same compound, the outcome [8] was “inactive”, the outcome [9] was “inactive” and the Potency [10] was “inactive”.
With `CC(COc1ccccc1)N(CCCl)Cc1ccccc1` (stereo unspecified) the Potency [1] was “inactive”, the outcome [2] was “inactive” and the outcome [3] was “inactive”. The outcome [5] was “inactive”, the Potency [6] was “inactive” and the outcome [7] was “inactive”. The outcome [8] was “inactive”, the outcome [9] was “inactive” and the Potency [10] was “inactive”. The outcome [11] was “inactive”, the outcome [12] was “inactive” and the outcome [13] was “inactive”.
In the case of `COc1ccc2c(c1)c(CC(=O)O)c(C)n2C(=O)c1ccc(Cl)cc1`, the Potency [1] is reported as “inactive”, the outcome [2] is reported as “inactive” and the outcome [3] is reported as “inactive”. For the same compound, the outcome [4] was “inactive”, the outcome [5] was “inactive” and the Potency [6] was “inactive”. For the same compound, the outcome [7] was “inactive”, the outcome [8] was “inactive” and the outcome [9] was “inactive”. The Potency [10] was “inactive”, the outcome [11] was “inactive” and the outcome [12] was “inactive”. The outcome [13] was “inactive”, the outcome [14] was “inactive” and the outcome [15] was “inactive”. For the same compound, the outcome [16] was “inactive”, the outcome [17] was “inactive” and the outcome [18] was “inactive”.
With `CCc1cccc2c3c([nH]c12)C(CC)(CC(=O)O)OCC3` (stereo unspecified) the outcome [4] was “inactive”.
For `O=c1c(-c2ccc(O)cc2)coc2cc(O)cc(O)c12`, the Potency [1] was “inactive”, the outcome [2] was “inactive” and the outcome [3] was “inactive”. The outcome [4] was “inactive”, the outcome [5] was “inactive” and the outcome [19] was “inactive”. The Potency [6] was “inactive”, the outcome [7] was “inactive” and the outcome [8] was “inactive”. The outcome [9] was “inactive”, the Potency [10] was “inactive” and the outcome [11] was “inactive”. For the same compound, the outcome [12] was “inactive”, the outcome [13] was “inactive” and the outcome [14] was “inactive”. The outcome [15] was “inactive”, the outcome [16] was “inactive” and the outcome [17] was “inactive”. For the same compound, the outcome [18] was “inactive”.
With `Cc1ccc(C(=O)Nc2ccc(S(=O)(=O)O)c3cc(S(=O)(=O)O)cc(S(=O)(=O)O)c23)cc1NC(=O)c1cccc(NC(=O)Nc2cccc(C(=O)Nc3cc(C(=O)Nc4ccc(S(=O)(=O)O)c5cc(S(=O)(=O)O)cc(S(=O)(=O)O)c45)ccc3C)c2)c1` the outcome [4] was “inactive”.
In the case of `NS(=O)(=O)c1cc2c(cc1Cl)NCNS2(=O)=O`, the Potency [1] is reported as “inactive”, the outcome [2] is reported as “inactive” and the outcome [3] is reported as “inactive”. For the same compound, the outcome [4] was “inactive”, the outcome [5] was “inactive” and the outcome [7] was “inactive”. For the same compound, the outcome [8] was “inactive”, the outcome [9] was “inactive” and the Potency [10] was “inactive”. The outcome [11] was “inactive”, the outcome [12] was “inactive” and the outcome [13] was “inactive”. The outcome [14] was “inactive”, the outcome [15] was “inactive” and the outcome [16] was “inactive”. The outcome [17] was “inactive” and the outcome [18] was “inactive”.
With `CCC1(c2ccccc2)C(=O)NCNC1=O` the Potency [1] was “inactive”, the outcome [2] was “inactive” and the outcome [3] was “inactive”. For the same compound, the outcome [4] was “inactive”, the outcome [5] was “inactive” and the Potency [6] was “inactive”. The outcome [7] was “inactive”, the outcome [8] was “inactive” and the outcome [9] was “inactive”. The Potency [10] was “inactive”, the outcome [11] was “inactive” and the outcome [12] was “inactive”. The outcome [13] was “inactive”, the outcome [14] was “inactive” and the outcome [15] was “inactive”. For the same compound, the outcome [16] was “inactive”, the outcome [17] was “inactive” and the outcome [18] was “inactive”.
For `Cc1ccc(-c2cc(C(F)(F)F)nn2-c2ccc(S(N)(=O)=O)cc2)cc1`, the Potency [1] was “inactive”, the outcome [3] was “inactive” and the outcome [5] was “inactive”. The outcome [7] was “inactive”, the outcome [8] was “inactive” and the outcome [9] was “inactive”. The Potency [10] was “inactive”, the outcome [11] was “inactive” and the outcome [12] was “inactive”. The outcome [13] was “inactive”, the outcome [14] was “inactive” and the outcome [15] was “inactive”. For the same compound, the outcome [16] was “inactive”, the outcome [17] was “inactive” and the outcome [18] was “inactive”.
For `CNCCCC12CCC(c3ccccc31)c1ccccc12`, the outcome [4] was “inactive”.
For `Cc1cc(C(C)(C)C)cc(C)c1CC1=NCCN1`, the outcome [4] was “inactive”.
For `Cc1cn([C@H]2C=C[C@@H](CO)O2)c(=O)[nH]c1=O`, the Potency [1] was “inactive”, the outcome [2] was “inactive” and the outcome [3] was “inactive”. The outcome [4] was “inactive”, the outcome [5] was “inactive” and the Potency [6] was “inactive”. The outcome [7] was “inactive”, the outcome [8] was “inactive” and the outcome [9] was “inactive”. For the same compound, the Potency [10] was “inactive”, the outcome [11] was “inactive” and the outcome [12] was “inactive”. For the same compound, the outcome [13] was “inactive”, the outcome [14] was “inactive” and the outcome [15] was “inactive”. The outcome [16] was “inactive”, the outcome [17] was “inactive” and the outcome [18] was “inactive”.
With `CN(C)C(=O)C(CCN1CCC(O)(c2ccc(Cl)cc2)CC1)(c1ccccc1)c1ccccc1` the outcome [4] was “inactive”.
In the case of `Nc1c2c(nc3ccccc13)CCCC2`, the Potency [1] is reported as “inactive”, the outcome [2] is reported as “inactive” and the outcome [3] is reported as “inactive”. The outcome [4] was “inactive”, the outcome [5] was “inactive” and the Potency [6] was “inactive”. The outcome [7] was “inactive”, the outcome [8] was “inactive” and the outcome [9] was “inactive”. The Potency [10] was “inactive”, the outcome [11] was “inactive” and the outcome [12] was “inactive”. The outcome [13] was “inactive”, the outcome [14] was “inactive” and the outcome [15] was “inactive”. The outcome [16] was “inactive”, the outcome [17] was “inactive” and the outcome [18] was “inactive”.
In the case of `Nc1nnc(-c2cccc(Cl)c2Cl)c(N)n1`, the outcome [4] is reported as “inactive”.
With `CC(C)C(=O)Nc1ccc([N+](=O)[O-])c(C(F)(F)F)c1` the Potency [1] was “inactive”, the outcome [2] was “inactive” and the outcome [3] was “inactive”. For the same compound, the outcome [4] was “inactive”, the outcome [5] was “inactive” and the outcome [7] was “inactive”. The outcome [8] was “inactive”, the outcome [9] was “inactive” and the Potency [10] was “inactive”. For the same compound, the outcome [11] was “inactive”, the outcome [12] was “inactive” and the outcome [13] was “inactive”. The outcome [14] was “inactive”, the outcome [15] was “inactive” and the outcome [17] was “inactive”. The outcome [18] was “inactive”.
For `Cn1ccc2cc3c(cc21)CCN3C(=O)Nc1cccnc1`, the Potency [20] was 6.31 µM (active).
In the case of `O=C(Nc1ccc([N+](=O)[O-])cc1Cl)c1cc(Cl)ccc1O`, the Potency [20] is reported as 3.16 µM (active).
